Laboratory results as given in article PMC7862700, “An all-to-all approach to the identification of sequence-specific readers for epigenetic DNA modifications on cytosine”.

Columns and labels:
Experiment in all cases: DAPPL (digital affinity profiling via proximity ligation, sequencing); 10 mM Tris-HCl pH 7.5, 50 mM NaCl, 1 mM DTT, 4% glycerol, room temperature, 30 min; GST-TFs on glutathione beads, 16-mer random dsDNA library, 0.1% formaldehyde crosslink after washing; high values mean tight binding
Conditions in all cases: protein: recombinant; tags: N-terminal GST; dsDNA, one strand shown
FLI1 = target: T1, FLI1 (Homo sapiens, UniProt Q01543 1-452)
T1 sequence: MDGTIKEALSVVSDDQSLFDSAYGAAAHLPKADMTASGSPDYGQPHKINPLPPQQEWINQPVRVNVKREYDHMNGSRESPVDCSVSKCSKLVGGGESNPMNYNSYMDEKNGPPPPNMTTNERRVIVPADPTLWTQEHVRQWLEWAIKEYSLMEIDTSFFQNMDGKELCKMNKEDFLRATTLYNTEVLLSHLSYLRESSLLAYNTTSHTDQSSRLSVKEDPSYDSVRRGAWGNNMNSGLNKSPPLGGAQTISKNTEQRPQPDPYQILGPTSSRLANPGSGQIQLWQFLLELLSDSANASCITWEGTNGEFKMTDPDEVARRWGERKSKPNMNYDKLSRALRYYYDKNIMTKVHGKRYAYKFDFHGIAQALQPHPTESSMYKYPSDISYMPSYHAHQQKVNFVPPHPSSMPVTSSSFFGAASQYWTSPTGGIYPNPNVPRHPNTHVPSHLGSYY
How it was run: (§1)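 After expression in yeast as GST fusions, human transcription factors were bound to glutathione beads, DNA-barcoded and mixed with a tag-only sample. The pools were incubated with 200 nmole of a 16-mer random double-stranded DNA library in Tris/NaCl/DTT/glycerol buffer (30 min, room temperature), washed and crosslinked with 0.1% formaldehyde. Proximity ligation with BsaI/T4 ligase ran for 1 h at 37 °C, before PCR amplification and sequencing on an Illumina NextSeq500. Binding signal is a hexamer's read frequency for a factor divided by its frequency for the tag-only sample.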

ELK1 = target: T2, ELK1 (Homo sapiens, UniProt P19419 1-428)
T2 sequence: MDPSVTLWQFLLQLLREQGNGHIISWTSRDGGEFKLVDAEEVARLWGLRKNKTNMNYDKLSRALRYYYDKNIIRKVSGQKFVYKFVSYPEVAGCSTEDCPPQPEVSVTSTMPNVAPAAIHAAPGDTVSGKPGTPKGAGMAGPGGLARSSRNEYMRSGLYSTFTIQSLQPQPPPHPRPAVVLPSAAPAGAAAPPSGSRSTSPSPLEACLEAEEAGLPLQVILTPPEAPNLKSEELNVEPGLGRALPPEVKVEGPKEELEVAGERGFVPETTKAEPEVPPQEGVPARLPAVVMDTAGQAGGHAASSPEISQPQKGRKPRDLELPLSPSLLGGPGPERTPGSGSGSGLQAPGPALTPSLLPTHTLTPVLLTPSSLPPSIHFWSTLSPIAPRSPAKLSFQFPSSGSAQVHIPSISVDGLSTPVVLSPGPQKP
How it was run: as §1

ERG = target: T3, ERG (Homo sapiens, UniProt P11308 1-479)
T3 sequence: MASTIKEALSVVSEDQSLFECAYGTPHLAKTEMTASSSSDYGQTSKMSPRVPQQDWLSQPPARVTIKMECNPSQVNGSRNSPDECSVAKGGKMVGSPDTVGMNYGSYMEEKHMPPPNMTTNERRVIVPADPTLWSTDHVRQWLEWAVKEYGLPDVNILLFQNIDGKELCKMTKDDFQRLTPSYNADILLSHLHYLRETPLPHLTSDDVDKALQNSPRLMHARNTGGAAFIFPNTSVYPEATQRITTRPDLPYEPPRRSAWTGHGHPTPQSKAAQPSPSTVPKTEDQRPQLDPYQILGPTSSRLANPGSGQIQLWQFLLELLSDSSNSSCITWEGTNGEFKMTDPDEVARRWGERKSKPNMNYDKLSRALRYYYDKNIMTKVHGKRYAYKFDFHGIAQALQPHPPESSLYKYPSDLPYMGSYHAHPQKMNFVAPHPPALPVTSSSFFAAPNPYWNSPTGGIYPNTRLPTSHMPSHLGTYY
How it was run: as §1

EHF = target: T4, EHF (Homo sapiens, UniProt Q9NZC4 1-300)
T4 sequence: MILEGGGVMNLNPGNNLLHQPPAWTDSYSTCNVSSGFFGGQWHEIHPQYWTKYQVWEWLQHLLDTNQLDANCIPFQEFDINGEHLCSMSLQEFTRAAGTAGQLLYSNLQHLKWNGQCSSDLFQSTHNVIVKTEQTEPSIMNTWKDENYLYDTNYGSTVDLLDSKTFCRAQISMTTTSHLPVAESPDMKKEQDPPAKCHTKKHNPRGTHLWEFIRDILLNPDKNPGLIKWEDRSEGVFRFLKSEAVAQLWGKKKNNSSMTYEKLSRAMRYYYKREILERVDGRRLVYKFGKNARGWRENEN
How it was run: as §1

SPI1 = SPI1 (Homo sapiens, UniProt P17947 1-270)
How it was run: as §1

SPIB = SPIB (Homo sapiens, UniProt Q01892 1-262)
How it was run: as §1

ETV5 = ETV5 (Homo sapiens, UniProt P41161 1-510)
How it was run: as §1

SPIC = target: T5, SPIC (Homo sapiens, UniProt Q8N5J4 1-248)
T5 sequence: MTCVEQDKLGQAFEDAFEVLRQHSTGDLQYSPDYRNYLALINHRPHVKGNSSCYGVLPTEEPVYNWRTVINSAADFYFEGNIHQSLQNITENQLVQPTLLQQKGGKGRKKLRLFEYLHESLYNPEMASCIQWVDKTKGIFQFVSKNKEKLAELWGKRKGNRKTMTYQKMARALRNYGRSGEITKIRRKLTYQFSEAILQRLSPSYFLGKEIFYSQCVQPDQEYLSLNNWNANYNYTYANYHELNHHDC
How it was run: as §1

ELF4 = ELF4 (Homo sapiens, UniProt Q99607 1-663)
How it was run: as §1

ELK4 = target: T6, ELK4 (Homo sapiens, UniProt P28324-2 1-405)
T6 sequence: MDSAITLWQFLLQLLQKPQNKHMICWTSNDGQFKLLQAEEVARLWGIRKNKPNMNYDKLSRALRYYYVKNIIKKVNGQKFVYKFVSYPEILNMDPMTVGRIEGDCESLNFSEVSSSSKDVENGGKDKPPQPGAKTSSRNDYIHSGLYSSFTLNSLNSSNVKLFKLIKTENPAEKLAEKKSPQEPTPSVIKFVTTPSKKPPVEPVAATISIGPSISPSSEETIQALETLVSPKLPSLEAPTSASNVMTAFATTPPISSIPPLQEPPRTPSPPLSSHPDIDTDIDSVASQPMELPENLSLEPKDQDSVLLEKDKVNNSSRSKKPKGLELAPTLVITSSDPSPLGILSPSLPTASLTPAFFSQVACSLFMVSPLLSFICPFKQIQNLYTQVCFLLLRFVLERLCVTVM
How it was run: as §1

ETV2 = target: T7, ETV2 (Homo sapiens, UniProt O00321 1-342)
T7 sequence: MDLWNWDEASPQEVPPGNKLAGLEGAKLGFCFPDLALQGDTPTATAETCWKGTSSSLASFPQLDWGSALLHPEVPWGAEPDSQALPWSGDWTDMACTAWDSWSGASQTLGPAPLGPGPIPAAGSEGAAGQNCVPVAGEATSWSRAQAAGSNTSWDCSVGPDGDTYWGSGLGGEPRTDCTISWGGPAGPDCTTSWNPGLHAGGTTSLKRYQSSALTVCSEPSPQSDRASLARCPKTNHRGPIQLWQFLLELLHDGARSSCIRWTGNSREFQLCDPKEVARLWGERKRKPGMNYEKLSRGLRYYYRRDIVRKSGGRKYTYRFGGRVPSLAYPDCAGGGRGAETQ
How it was run: as §1

ELF3 = target: T8, ELF3 (Homo sapiens, UniProt P78545 1-371)
T8 sequence: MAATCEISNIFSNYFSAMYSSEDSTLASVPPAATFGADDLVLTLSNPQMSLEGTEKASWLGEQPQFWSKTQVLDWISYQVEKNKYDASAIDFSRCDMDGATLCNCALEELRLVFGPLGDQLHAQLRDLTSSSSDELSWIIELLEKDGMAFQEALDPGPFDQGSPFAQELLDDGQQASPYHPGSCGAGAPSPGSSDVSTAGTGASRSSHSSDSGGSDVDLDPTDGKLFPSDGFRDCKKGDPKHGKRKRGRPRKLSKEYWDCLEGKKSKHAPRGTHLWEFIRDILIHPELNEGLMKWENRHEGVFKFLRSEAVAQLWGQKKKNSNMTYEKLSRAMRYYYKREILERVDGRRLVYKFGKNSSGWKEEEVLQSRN
How it was run: as §1

ETV1 = ETV1 (Homo sapiens, UniProt P50549 1-477)
How it was run: as §1

GABPA = target: T9, GABPA (Homo sapiens, UniProt Q06546 1-454)
T9 sequence: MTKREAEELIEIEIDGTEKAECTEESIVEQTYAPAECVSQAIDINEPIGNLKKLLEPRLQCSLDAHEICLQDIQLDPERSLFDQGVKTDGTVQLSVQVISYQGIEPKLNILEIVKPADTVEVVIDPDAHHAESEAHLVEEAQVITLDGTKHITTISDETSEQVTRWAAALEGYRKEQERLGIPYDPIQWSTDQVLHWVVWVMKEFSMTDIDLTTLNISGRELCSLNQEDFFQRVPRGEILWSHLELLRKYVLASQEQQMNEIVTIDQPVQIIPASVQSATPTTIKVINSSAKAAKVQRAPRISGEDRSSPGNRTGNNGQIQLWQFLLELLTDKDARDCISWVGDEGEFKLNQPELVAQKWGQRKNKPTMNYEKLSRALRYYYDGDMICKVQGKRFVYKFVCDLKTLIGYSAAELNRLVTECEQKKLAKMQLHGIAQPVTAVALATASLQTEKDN
How it was run: as §1

ELF1 = ELF1 (Homo sapiens, UniProt P32519 1-619)
How it was run: as §1

ELK3 = target: T10, ELK3 (Homo sapiens, UniProt P41970 1-407)
T10 sequence: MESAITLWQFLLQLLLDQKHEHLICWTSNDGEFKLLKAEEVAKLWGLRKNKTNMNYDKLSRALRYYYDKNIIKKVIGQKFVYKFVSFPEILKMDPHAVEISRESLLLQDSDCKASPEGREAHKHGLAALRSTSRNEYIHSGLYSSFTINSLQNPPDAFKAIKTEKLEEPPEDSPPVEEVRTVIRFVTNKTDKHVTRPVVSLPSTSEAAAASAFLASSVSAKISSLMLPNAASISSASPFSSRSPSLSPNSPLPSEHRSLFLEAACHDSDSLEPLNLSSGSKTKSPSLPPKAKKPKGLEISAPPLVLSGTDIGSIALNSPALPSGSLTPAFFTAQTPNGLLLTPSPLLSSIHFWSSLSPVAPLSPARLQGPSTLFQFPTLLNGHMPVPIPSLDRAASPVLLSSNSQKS
How it was run: as §1

FEV = target: T11, FEV (Homo sapiens, UniProt Q99581 1-238)
T11 sequence: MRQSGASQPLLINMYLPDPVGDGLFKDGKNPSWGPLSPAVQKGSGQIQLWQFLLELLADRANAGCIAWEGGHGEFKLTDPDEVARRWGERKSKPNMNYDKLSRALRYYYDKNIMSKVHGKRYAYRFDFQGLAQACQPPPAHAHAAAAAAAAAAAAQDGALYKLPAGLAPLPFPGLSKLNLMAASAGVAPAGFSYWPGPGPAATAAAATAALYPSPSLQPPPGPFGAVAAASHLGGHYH
How it was run: as §1

Sequence of ELF4 (Q99607 whole entry): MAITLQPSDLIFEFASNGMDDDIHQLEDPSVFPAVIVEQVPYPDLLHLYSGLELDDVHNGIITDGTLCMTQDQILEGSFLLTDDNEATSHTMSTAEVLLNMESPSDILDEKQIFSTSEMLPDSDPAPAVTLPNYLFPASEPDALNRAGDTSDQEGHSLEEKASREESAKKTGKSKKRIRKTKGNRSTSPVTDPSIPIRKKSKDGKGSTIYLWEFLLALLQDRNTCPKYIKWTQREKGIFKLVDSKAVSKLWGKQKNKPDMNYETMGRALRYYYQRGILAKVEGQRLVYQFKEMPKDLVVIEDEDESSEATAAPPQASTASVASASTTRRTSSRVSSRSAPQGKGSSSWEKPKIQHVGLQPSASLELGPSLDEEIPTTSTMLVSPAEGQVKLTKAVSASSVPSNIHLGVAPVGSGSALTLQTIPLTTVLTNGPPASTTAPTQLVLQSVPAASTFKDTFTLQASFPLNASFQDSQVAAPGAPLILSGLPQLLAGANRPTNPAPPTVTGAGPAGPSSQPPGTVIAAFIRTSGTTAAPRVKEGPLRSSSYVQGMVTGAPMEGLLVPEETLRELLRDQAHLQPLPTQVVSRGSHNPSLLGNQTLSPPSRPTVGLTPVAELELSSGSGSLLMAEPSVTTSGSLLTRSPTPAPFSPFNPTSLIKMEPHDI
Sequence of ETV5 (P41161 whole entry): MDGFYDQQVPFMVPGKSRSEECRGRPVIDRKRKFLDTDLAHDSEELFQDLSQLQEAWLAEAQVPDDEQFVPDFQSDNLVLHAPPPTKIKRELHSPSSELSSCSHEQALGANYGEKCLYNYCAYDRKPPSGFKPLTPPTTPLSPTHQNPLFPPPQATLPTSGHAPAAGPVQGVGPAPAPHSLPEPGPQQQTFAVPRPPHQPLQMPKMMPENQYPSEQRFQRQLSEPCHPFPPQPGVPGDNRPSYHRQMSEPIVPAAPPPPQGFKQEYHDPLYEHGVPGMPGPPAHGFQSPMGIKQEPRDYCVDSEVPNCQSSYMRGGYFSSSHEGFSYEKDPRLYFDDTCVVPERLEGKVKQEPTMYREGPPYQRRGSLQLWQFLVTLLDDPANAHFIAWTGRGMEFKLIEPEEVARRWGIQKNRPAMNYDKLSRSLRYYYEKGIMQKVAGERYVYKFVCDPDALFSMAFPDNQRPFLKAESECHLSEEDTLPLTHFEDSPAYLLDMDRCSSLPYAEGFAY
Sequence of ETV1 (P50549 whole entry): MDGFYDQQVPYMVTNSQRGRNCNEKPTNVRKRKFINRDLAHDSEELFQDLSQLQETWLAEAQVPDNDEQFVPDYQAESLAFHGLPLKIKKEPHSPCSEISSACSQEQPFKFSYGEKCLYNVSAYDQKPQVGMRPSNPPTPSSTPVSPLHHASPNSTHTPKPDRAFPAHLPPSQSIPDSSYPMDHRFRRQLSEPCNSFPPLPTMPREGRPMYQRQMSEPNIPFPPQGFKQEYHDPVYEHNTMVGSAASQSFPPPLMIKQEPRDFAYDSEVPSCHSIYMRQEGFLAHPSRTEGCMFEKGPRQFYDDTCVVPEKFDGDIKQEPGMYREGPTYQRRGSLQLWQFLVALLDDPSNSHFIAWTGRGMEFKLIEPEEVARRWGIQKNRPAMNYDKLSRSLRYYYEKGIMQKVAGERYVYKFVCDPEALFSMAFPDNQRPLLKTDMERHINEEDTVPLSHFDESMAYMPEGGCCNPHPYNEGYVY
Sequence of SPIB (Q01892 whole entry): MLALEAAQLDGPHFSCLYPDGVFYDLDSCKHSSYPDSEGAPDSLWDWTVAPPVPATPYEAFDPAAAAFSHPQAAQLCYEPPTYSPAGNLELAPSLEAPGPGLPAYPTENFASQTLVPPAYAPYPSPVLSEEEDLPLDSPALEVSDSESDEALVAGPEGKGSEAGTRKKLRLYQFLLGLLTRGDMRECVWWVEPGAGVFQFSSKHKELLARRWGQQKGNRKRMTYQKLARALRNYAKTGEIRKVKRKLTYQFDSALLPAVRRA
Sequence of ELF1 (P32519 whole entry): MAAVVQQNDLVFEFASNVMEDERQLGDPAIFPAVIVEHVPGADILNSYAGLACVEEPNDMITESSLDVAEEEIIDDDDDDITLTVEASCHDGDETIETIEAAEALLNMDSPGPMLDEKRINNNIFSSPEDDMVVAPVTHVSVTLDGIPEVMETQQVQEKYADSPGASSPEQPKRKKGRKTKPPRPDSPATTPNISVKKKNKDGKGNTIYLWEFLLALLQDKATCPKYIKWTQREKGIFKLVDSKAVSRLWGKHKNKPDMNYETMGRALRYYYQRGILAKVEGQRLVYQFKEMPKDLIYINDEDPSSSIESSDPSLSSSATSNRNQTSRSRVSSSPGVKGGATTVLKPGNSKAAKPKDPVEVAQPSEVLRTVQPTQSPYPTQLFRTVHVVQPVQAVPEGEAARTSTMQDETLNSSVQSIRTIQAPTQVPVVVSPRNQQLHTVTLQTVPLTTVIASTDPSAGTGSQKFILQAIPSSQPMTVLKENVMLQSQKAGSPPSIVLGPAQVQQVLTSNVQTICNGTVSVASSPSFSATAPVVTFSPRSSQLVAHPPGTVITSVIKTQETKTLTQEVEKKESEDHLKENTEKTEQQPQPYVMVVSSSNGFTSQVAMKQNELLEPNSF

| Sequence | binding signal (FLI1) | binding signal (ELK1) | binding signal (ERG) | binding signal (EHF) | binding signal (SPI1) | binding signal (SPIB) | binding signal (ETV5) | binding signal (SPIC) | binding signal (ELF4) | binding signal (ELK4) | binding signal (ETV2) | binding signal (ELF3) | binding signal (ETV1) | binding signal (GABPA) | binding signal (ELF1) | binding signal (ELK3) | binding signal (FEV) |
| --- | --- | --- | --- | --- | --- | --- | --- | --- | --- | --- | --- | --- | --- | --- | --- | --- | --- |
| ATAGGT | 1.08 fold enrichment (6-mer frequency, TF over GST control) | 1.01 fold enrichment (6-mer frequency, TF over GST control) | 1.01 fold enrichment (6-mer frequency, TF over GST control) | 1.04 fold enrichment (6-mer frequency, TF over GST control) | 1.01 fold enrichment (6-mer frequency, TF over GST control) | 1.04 fold enrichment (6-mer frequency, TF over GST control) | 1.08 fold enrichment (6-mer frequency, TF over GST control) | 1.01 fold enrichment (6-mer frequency, TF over GST control) | 1.01 fold enrichment (6-mer frequency, TF over GST control) | 1.02 fold enrichment (6-mer frequency, TF over GST control) | 1.11 fold enrichment (6-mer frequency, TF over GST control) | 1.11 fold enrichment (6-mer frequency, TF over GST control) | 1.03 fold enrichment (6-mer frequency, TF over GST control) |  |  |  |  |
| GCGCTC | 1.26 fold enrichment (6-mer frequency, TF over GST control) | 1.2 fold enrichment (6-mer frequency, TF over GST control) | 1.15 fold enrichment (6-mer frequency, TF over GST control) | 1.09 fold enrichment (6-mer frequency, TF over GST control) | 1.13 fold enrichment (6-mer frequency, TF over GST control) | 1.18 fold enrichment (6-mer frequency, TF over GST control) | 1.13 fold enrichment (6-mer frequency, TF over GST control) | 1.04 fold enrichment (6-mer frequency, TF over GST control) | 1.24 fold enrichment (6-mer frequency, TF over GST control) | 1.19 fold enrichment (6-mer frequency, TF over GST control) | 1.22 fold enrichment (6-mer frequency, TF over GST control) | 1.19 fold enrichment (6-mer frequency, TF over GST control) |  | 1.16 fold enrichment (6-mer frequency, TF over GST control) | 1.12 fold enrichment (6-mer frequency, TF over GST control) | 1.15 fold enrichment (6-mer frequency, TF over GST control) | 1.06 fold enrichment (6-mer frequency, TF over GST control) |
| GCAATA | 1.02 fold enrichment (6-mer frequency, TF over GST control) | 1.1 fold enrichment (6-mer frequency, TF over GST control) |  | 1.07 fold enrichment (6-mer frequency, TF over GST control) |  |  | 1.07 fold enrichment (6-mer frequency, TF over GST control) | 1.16 fold enrichment (6-mer frequency, TF over GST control) | 1.07 fold enrichment (6-mer frequency, TF over GST control) | 1.11 fold enrichment (6-mer frequency, TF over GST control) | 1.01 fold enrichment (6-mer frequency, TF over GST control) | 1.09 fold enrichment (6-mer frequency, TF over GST control) | 1.07 fold enrichment (6-mer frequency, TF over GST control) | 1.02 fold enrichment (6-mer frequency, TF over GST control) | 1.05 fold enrichment (6-mer frequency, TF over GST control) |  |  |
